DRD3 agonist: qHTS of D3 Dopamine Receptor Agonist: qHTS; max activation, %; D3R DiscoveRx beta-arrestin cells, luminescence, 90 min; 410,000 compounds, 0.58% hits; in the data active means max activation above about 30%
Target sequence (P35462 whole entry, looked up): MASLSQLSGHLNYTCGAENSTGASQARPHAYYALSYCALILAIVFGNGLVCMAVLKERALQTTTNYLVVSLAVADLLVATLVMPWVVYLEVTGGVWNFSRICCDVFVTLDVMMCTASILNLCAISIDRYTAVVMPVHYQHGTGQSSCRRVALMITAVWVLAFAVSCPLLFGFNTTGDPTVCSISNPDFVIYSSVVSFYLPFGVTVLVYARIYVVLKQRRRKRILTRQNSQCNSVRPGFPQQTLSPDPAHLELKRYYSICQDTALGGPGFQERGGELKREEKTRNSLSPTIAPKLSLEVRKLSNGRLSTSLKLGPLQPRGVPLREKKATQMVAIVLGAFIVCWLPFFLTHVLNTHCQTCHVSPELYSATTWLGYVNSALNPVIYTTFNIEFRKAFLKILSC
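Agonist mode: compounds and dopamine controls were applied to plated cells for 90 min at 37 degrees C after an overnight attachment at 1500 cells/well. Luminescent read-out followed 30 - 60 minutes at room temperature with DiscoveRx detection reagent.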
HepG2 tox: qHTS for Inhibitors of TGF-b: Cytotox Counterscreen; 410,000 compounds, 0.76% hits; Potency, µM (doses to about 46.1 µM), hits mostly cytotoxic; HepG2 CAGA-GFP viability, ATP luminescence, 18 h
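CellTiter-Glo luminescence gave cytotoxicity after 18 hours at 37 degrees C. The cells were HepG2 CAGA-GFP in 1% FBS DMEM, stimulated with 500 pg/mL TGF-beta after compound addition. %Activity was normalised to no-cell wells (complete cell-killing) and DMSO (no toxicity), and curves were fitted and classified.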
ATXN2 expr inh: Primary qHTS for Inhibitors of ATXN expression; HEK-293 ATXN2-luciferase reporter, luminescence, 24 h; Potency, µM (series often up to 57 µM), usual class: inhibitors; 360,000 compounds, 0.72% hits; AID 1745845, 2022; further: nearly all actives have a fitted effect of over 55% in size
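qHTS (up to 57 uM final) was run with 24 h compound exposure of reporter cells at 37 °C. Each well was multiplexed: SteadyGlo luminescence measured ATXN2-luciferase expression after a fluorogenic Gly-Phe-AFC viability readout (25 uM final).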
DRD3 antagonist: qHTS of D3 Dopamine Receptor Antagonist: qHTS; 360,000 compounds, 2.5% hits; max response, negative = inhibition, %; D(3) dopamine receptor (Homo sapiens), P35462; D3R cells, DiscoveRx beta-arrestin luminescence, antagonist mode; hits give low values; in the data active means max response below about -50%; inconclusive means no clear call, values can overlap the other calls
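Cells plated overnight at 1500 cells/well, then exposed to library compounds with dopamine controls for 90 minutes at 37 degrees C. DiscoveRx reagent added for 30–60 minutes at room temperature; luminescence read, quantitative HTS format.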
TGFb SMAD3 inh: qHTS for Inhibitors of TGF-b; AID 588855, 2011; 410,000 compounds, 1.2% hits; HepG2 CAGA-GFP TGF-b/SMAD3 reporter, GFP fluorescence, 18 h; TGF-beta stimulated, 500 pg/mL final; Potency, µM (titrated, usually from 46.1 µM), hits mostly inhibitors; further: nearly all actives have a fitted effect of over 65% in size
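HEPG2 CAGA-GFP, 1000 cells/well; 2 h settle, 37 C; cpd via pin tool; TGF-b 500 pg/mL final; 18 h, 37 C; GFP imaging ex488/em500-530; %Activity normalised to -TGF-b and +DMSO controls; CRC fit, curve class.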
ATXN viability: Viability Counterscreen for Primary qHTS for Inhibitors of ATXN expression; S2 cells (HEK-293 line with an ATXN2-luciferase reporter) viability, CellTiter-Fluor protease fluorescence, 24 h; Potency, µM (doses to about 56.7 µM), hits mostly cytotoxic; 400,000 compounds, 0.49% hits; further: nearly all actives have a fitted effect of over 40% in size
Large screens that a line does not name were inactive; ! = not confirmed by another sample. Most compounds without a hit are left out; they make up all but 4.8% or so of the library. Unless noted, the call rests on the fitted dose curve; in most records, active means well fitted curve in the direction sought with a large enough effect; inconclusive means small, poorly fitted or top-dose-only effect, or another doubt; inactive means no such curve, though single readings can be large; an effect the other way counts as inactive or inconclusive.

O=C(COC(=O)c1cccc(S(=O)(=O)N2CCc3ccccc32)c1)Nc1ncc(C(F)(F)F)cc1Cl	DRD3 antagonist -57
CCOC(=O)c1c(C)c(C(=O)NCc2ccc(Cl)cc2)c(C)n1C	none (no result: DRD3 antagonist)
Cc1ccc(NC(=O)c2ccc(-n3cccn3)c([N+](=O)[O-])c2)cc1	DRD3 antagonist -53
CCOC(=O)Cc1csc(NC(=O)CSc2nnc(C3CC3)n2C)n1	DRD3 antagonist -50
CC(=O)NC(c1ccc(Cl)cc1)c1ccc2cccnc2c1O (configuration not stated)	TGFb SMAD3 inh inconclusive, ATXN viability inconclusive (no result: ATXN2 expr inh)
Cc1ccc(C)c(N(C)C(=O)CCNC(=O)Cn2cnc3ccccc3c2=O)c1	ATXN viability inconclusive (no result: DRD3 antagonist)
CCOC(=O)N1CCN(C(=O)CSc2ccc3nnc(-c4cccnc4)n3n2)CC1	DRD3 antagonist -98
Cc1[nH]n(-c2ccccc2)c(=O)c1N=Nc1ccccc1C(=O)O	ATXN viability inconclusive (no result: ATXN2 expr inh)
CCCn1nc(C(=O)Nc2nc(-c3ccccn3)cs2)c2ccccc2c1=O	ATXN2 expr inh 22µM, TGFb SMAD3 inh inconclusive
Cc1occc1C(=O)NNC(=S)Nc1cccc([N+](=O)[O-])c1	DRD3 antagonist -108.9, TGFb SMAD3 inh inconclusive
OC(C#CCN1CCCCC1)c1ccccc1 (configuration not stated)	DRD3 antagonist -50.6
Cc1nn2c(NCCCn3ccnc3)cc(C(C)C)nc2c1-c1ccccc1	none
CCC(C)NC(=O)C1CCN(C(=O)c2cc3sccc3n2Cc2ccc(Cl)cc2)CC1 (configuration not stated)	TGFb SMAD3 inh inconclusive (no result: ATXN2 expr inh, DRD3 antagonist, ATXN viability)
COC(=O)C1=C(C)N(Cc2ccccc2)C(=O)N[C@H]1c1cccs1	DRD3 antagonist -55
CCOC(=O)CSC1=NC(=O)/C(=C\c2ccc(Cl)cc2)S1	ATXN2 expr inh 25.1µM, DRD3 antagonist -77.8, ATXN viability inconclusive
CCOc1cc2[nH]c(=S)n(CCCN3CCOCC3)c(=O)c2cc1OCC	DRD3 antagonist -71
Cc1cccc(OCCn2c(-c3ccc(Cl)cc3)nc3ccccc3c2=O)c1C	none (no result: DRD3 antagonist)
O=C(NCCCN1CCCC1)c1ccc2c(c1)N(Cc1ccccc1F)C(=O)c1ccccc1S2(=O)=O	DRD3 antagonist inconclusive
CCCCn1c(N)c(-c2nc3ccccc3o2)c2c([N+](=O)[O-])nn(CC)c(=O)c21	none
Cc1ccc(S(=O)(=O)N2CCc3cc(C(=O)NCCc4ccccc4)ccc32)cc1	DRD3 agonist 64, TGFb SMAD3 inh inconclusive (no result: DRD3 antagonist)
O=C(Nc1cccc(Cl)c1N1CCCC1)c1ccc([N+](=O)[O-])o1	none
COC(=O)c1cnn(-c2nc(OC)cc(OC)n2)c1C	none
c1csc(-c2nc(CN3CCSCC3)cs2)c1	DRD3 antagonist -58
COC(=O)c1cc([N+](=O)[O-])ccc1N1CCN(Cc2ccccc2)CC1	ATXN2 expr inh inconclusive, DRD3 antagonist -52, TGFb SMAD3 inh inconclusive, ATXN viability inconclusive
O=C1CC2(CCCC2)CC(=O)N1	none (no result: DRD3 agonist, HepG2 tox, DRD3 antagonist, TGFb SMAD3 inh)
COC(=O)/C(=C1/Oc2cc(C)oc(=O)c2S1)C(F)(F)F	ATXN2 expr inh inconclusive, TGFb SMAD3 inh 5.6µM (no result: ATXN viability)
CCCCCCCCNC(C)C(O)c1ccc(SC(C)C)cc1 (configuration not stated)	ATXN2 expr inh 25µM!, DRD3 antagonist inconclusive, TGFb SMAD3 inh inconclusive, ATXN viability inconclusive
Cc1nn2c(C)c(C(=O)NC(C)c3ccccc3)cnc2c1-c1ccc(F)cc1 (configuration not stated)	none (no result: ATXN2 expr inh, DRD3 antagonist, ATXN viability)
S=C(NCCN1CCOCC1)N/N=C/c1cccs1	HepG2 tox 8.9µM, TGFb SMAD3 inh 4.5µM, ATXN viability 5µM (no result: ATXN2 expr inh)
O=C1CCCc2c1[nH]c1ccc(CN3CCCCC3)cc21	DRD3 antagonist -54
CC(=NNC(=S)SCc1ccccc1)c1ccccn1	ATXN2 expr inh inconclusive, TGFb SMAD3 inh inconclusive, ATXN viability inconclusive
COc1ccc(OC)c(/C=C/C(=O)Nc2ccc(C(=O)OCCC(C)C)cc2)c1	none (no result: DRD3 antagonist, ATXN viability)
CCOC(=O)C1CCCCN1C(=O)c1cnn(-c2nccc(-c3cc(C)sc3C)n2)c1C1CC1 (configuration not stated)	none (no result: DRD3 agonist, HepG2 tox, ATXN2 expr inh, DRD3 antagonist, TGFb SMAD3 inh)
COc1ccc(-c2c(-c3ccc(OC)c(C)c3O)n[nH]c2C)cc1	ATXN2 expr inh inconclusive, TGFb SMAD3 inh 14.1µM (no result: ATXN viability)
O=S(=O)(c1ccccc1C(F)(F)F)N1CCN(c2nc(-c3cccs3)nc3ccccc23)CC1	none (no result: DRD3 agonist, ATXN2 expr inh, DRD3 antagonist, ATXN viability)
CC(=O)CC/C=C(\C)CC/C=C(\C)CC/C=C(\C)CCC=C(C)C	none (no result: HepG2 tox, DRD3 antagonist, TGFb SMAD3 inh)
O=C1C2C(c3ccccc3)CC=CC2[C@H](c2ccc3ccccc3c2)N1Cc1ccccc1 (some centres not stated)	ATXN viability inconclusive
CC1(C(=O)OCC(=O)Nc2cccc(S(=O)(=O)NC3=NCCCCC3)c2)CC1(Cl)Cl (configuration not stated)	DRD3 agonist 45
CN(C)c1ccc(O)c2c1C[C@H]1C[C@H]3[C@H](N(C)C)C(=O)C(C(N)=O)=C(O)[C@@]3(O)C(=O)C1=C2O	DRD3 agonist 73.3! (no result: HepG2 tox, DRD3 antagonist, TGFb SMAD3 inh)
Cc1c(I)c(=O)n(-c2ccccc2)n1C	none (no result: HepG2 tox, DRD3 antagonist, TGFb SMAD3 inh)
CC(=O)Nc1ccc(C(=O)Nc2nc(-c3cccnc3)cs2)cc1	none
COC(=O)c1cc2oc(C)cc2n1Cc1c(C)cc(C)cc1C	none (no result: DRD3 antagonist)
O=C(C[n+]1ccccc1)N/N=C/c1cc(Br)ccc1O	DRD3 antagonist -89
CCOc1cccc(-c2nnc3sc(COc4ccccc4)nn23)c1	DRD3 agonist 38, TGFb SMAD3 inh inconclusive
Cc1ccc(CN2CCC(c3cc(-c4ccc(Cl)cc4)n[nH]3)CC2)cc1	HepG2 tox 14µM, ATXN2 expr inh 20µM, DRD3 antagonist -91, TGFb SMAD3 inh 16µM, ATXN viability inconclusive
COc1ccc(NC(=S)N(CCCN2CCC(C)CC2)Cc2cccs2)cc1	DRD3 antagonist -58, TGFb SMAD3 inh inconclusive
NS(=O)(=O)c1ccc(N2N=C(c3ccccc3)CC2c2ccccc2Br)cc1 (configuration not stated)	TGFb SMAD3 inh inconclusive
Clc1ccc2nc(C3CCN(Cc4ccccc4)CC3)[nH]c2c1	DRD3 antagonist -87
